From PubChem
Shown are actives, neighbours in structure and some others; about 12% of the full set was active somewhere.
Sm TGR block – qHTS Assay for the Inhibitors of Schistosoma Mansoni Peroxiredoxins; Schistosoma mansoni thioredoxin glutathione reductase (TGR), Q962Y6; purified TGR, DTNB reduction, TNB absorbance 405 nm; Potency, µM (doses to about 114 µM), most hits filed as inhibitors; 360,000 tested, 3% active; AID 485364, 2010; also: nearly all actives have a fitted effect of over 60% in size
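First, TGR (20 nM dispensed) and NADPH were mixed with compound. Second, a 15 min room-temperature incubation followed. Third, further NADPH and then DTNB were added to start the reaction. Finally, TNB absorbance was monitored kinetically.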
AmpC detergent – qHTS Inhibitors of AmpC Beta-Lactamase (assay with detergent); P00811; AmpC hydrolysis of nitrocefin, absorbance 480 nm, 0.01% Triton; Potency, µM (doses to about 114 µM), most hits filed as inhibitors; 370,000 tested, 0.041% active; also: nearly all actives have a fitted effect of over 25% in size
Target sequence (P00811 whole entry, looked up): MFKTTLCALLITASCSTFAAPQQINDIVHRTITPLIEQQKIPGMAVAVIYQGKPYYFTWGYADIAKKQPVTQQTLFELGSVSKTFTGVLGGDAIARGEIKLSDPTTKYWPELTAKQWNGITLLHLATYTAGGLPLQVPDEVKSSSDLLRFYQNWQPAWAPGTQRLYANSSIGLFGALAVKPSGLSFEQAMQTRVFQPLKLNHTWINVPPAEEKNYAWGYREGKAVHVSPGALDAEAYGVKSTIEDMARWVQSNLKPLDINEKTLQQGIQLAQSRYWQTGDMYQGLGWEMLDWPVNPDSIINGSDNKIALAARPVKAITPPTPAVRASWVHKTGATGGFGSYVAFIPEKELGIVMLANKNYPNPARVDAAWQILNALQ
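AmpC (5.3 nM in the dispensed reagent) in 20 mM phosphate pH 7.0 with 0.01% (detergent screen) or 0.0001% Triton X-100 was preincubated with compounds for 15 min at room temperature. Nitrocefin was then added from an 800 uM solution, and hydrolysis was followed at 480 nm.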
Pf growth 96h – Primary qHTS for delayed death inhibitors of the malarial parasite plastid, 96 hour incubation; Potency, µM (doses to about 28.7 µM), most hits filed as inhibitors; 320,000 tested, 6.9% active; P. falciparum luciferase reporter growth, 96 h
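Two parasite generations (96 h, 37 C, 5% CO2) of compound exposure in infected erythrocytes (0.05% parasitemia, 2% hematocrit). Luciferase-reporter P. falciparum; decreased luminescence indicates inhibited growth, aimed at apicoplast-acting delayed death.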
Pf growth 48h – Primary qHTS for delayed death inhibitors of the malarial parasite plastid, 48 hour incubation; P. falciparum luciferase growth in erythrocytes, 48 h; Potency, µM (highest dose often 28.7 µM), hits mostly inhibitors; 310,000 tested, 5.9% active; AID 504832, 2011
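In quantitative HTS format, infected erythrocytes bearing luciferase-reporter parasites were treated for a single generation at 37 C. Luminescence after adding detection reagent served as the growth measure.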
SARS PLP yeast – qHTS of Yeast-based Assay for SARS-CoV PLP; S. cerevisiae expressing SARS-CoV PLpro, growth rescue; 330,000 tested, 0.19% active; Potency, µM (highest dose often 32.9 µM), usual class: activators; AID 485353, 2010; calls by dose curve; also: nearly all actives have a fitted effect of over 55% in size
AmpC no deterg – qHTS Inhibitors of AmpC Beta-Lactamase (assay without detergent); P00811; AID 485341, 2010; 330,000 tested, 0.52% active; Potency, µM (highest dose often 57.1 µM), actives largely listed as inhibitors; AmpC nitrocefin hydrolysis, absorbance 480 nm, 0.0001% Triton; also: nearly all actives have a fitted effect of over 20% in size
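AmpC (5.3 nM in the dispensed reagent) in 20 mM phosphate pH 7.0 with 0.01% (detergent screen) or 0.0001% Triton X-100 was preincubated with compounds for 15 min at room temperature. Nitrocefin was then added from an 800 uM solution, and hydrolysis was followed at 480 nm.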
A number is an active result; - = inactive; ? = inconclusive; . = no result given; ! = a repeat was not active; [ ] = another dose, or the depositor's remark. Unless noted, calls follow the shape of the dose curve; as a rule, active = well fitted curve in the direction sought with a large enough effect; inconclusive = small, poorly fitted or top-dose-only effect, or another doubt; inactive = no such curve, though single readings can be large; an effect the other way counts as inactive or inconclusive.

SMILES	Sm TGR block	AmpC detergent	Pf growth 96h	Pf growth 48h	SARS PLP yeast	AmpC no deterg
CC(Sc1nc2cc([N+](=O)[O-])ccc2n1-c1ccc(F)cc1)C(=O)NCc1ccc2c(c1)OCO2 (stereo not drawn)	-	-	1.7µM	?	-	-
Cc1ccc(C(=O)N2CCc3cc(CNC(=O)COc4ccccc4)ccc32)cc1	?	-	.	.	.	.
c1ccc(C[C@H]2CN=C(Nc3ccccc3)N2CC2CCCCCC2)cc1	.	.	.	.	-	-
Cc1[nH]c(=O)[nH]c(=O)c1/C=N/NC(=O)[C@H](CC(C)C)NC(=O)OC(C)(C)C	-	-	-	-	-	-
O=C(N1CCN(Cc2ccccc2)CC1)C(Cl)(Cl)Cl	-	-	-	10µM	?	-
O=C(Nc1ccccc1)c1cccc(C(=O)Nc2ccccc2)n1	-	-	?	-	-	-
Cc1ccc(S(=O)(=O)CCC(=O)Nc2nc(-c3ccccn3)cs2)cc1	-	-	10µM	13µM	-	-
O=S(=O)(c1ccccc1)[C@@]1(c2ccccc2)C[C@@H]2ON=C(c3cccc(Br)c3)[C@@H]2C1	-	-	?	11.7µM	-	-
COC(=O)c1cn(C)c2ccc(S(=O)(=O)N3CCOCC3)cc2c1=O	-	-	-	-	-	-
CCN(c1ccccc1)S(=O)(=O)c1nnc(NC(=O)C(C)Oc2ccccc2)s1 (stereo not drawn)	-	-	.	.	.	.
Cc1cc(C)c(S(=O)(=O)Cc2ccc(Cl)cc2)c(=O)[nH]1	-	?	-	10µM	-	-
COc1ccc(-n2nc3cc(C)c(NC(=O)C(C)C)cc3n2)cc1	-	-	?	-	-	-
COc1ccc(Cn2ccnc2SCC(=O)Nc2ccc(C)cc2C)cc1	-	-	.	.	.	.
Cc1ccnc(NC(=O)C2CCCN(c3ncnc4c3nc3n4CCCCC3)C2)c1 (stereo not drawn)	-	-	10µM	-	-	-
CCOC(=O)c1c(C)[nH]c(CCC(=O)NCCCN2CCN(c3ccccc3F)CC2)c1C	-	-	.	.	.	.
CCCC1/C(=N/O)CC(c2ccccc2)NC1c1ccccc1 (stereo not drawn)	-	-	-	12µM	-	-
CCOc1ccc(/C=C2\SC(=S)N(N3C(=O)C4CC4C3=O)C2=O)cc1 (stereo not drawn)	-	-	-	4.15µM	-	-
COc1ccc(S(=O)(=O)N2CCCCC2)cc1NC(=O)CCCOc1ccc(C)cc1	-	-	?	10.4µM	-	-
CCOC(=O)C1=C(C)N=c2s/c(=C\c3ccc(OC(C)=O)cc3)c(=O)n2C1/C=C/c1ccccc1 (stereo not drawn)	-	?	?	-	-	-
COc1ccc(CNC(=O)CN2CCN(S(=O)(=O)c3cccs3)CC2)cc1OC	-	-	-	-	-	-
O=C(c1ccccc1)c1coc2ccc(O)c(CN3CCOCC3)c12	-	-	-	?	-	-
CC(C)(C)C(=O)Nc1ccc(C(=O)N/N=C/c2ccccc2OC(=O)c2ccccc2)cc1	-	-	4.1µM	?	-	-
COc1cc([C@@H]2CC=C(C(=O)O)[C@H](c3ccccc3F)N2S(=O)(=O)c2ccc(C)cc2)cc(OC)c1OC	-	-	10µM	10µM	-	-
CC(C)(C)OC(=O)[C@H](Cc1ccccc1)NC(=O)c1nc[nH]c1C(=O)N1CCN(C(=O)OC(C)(C)C)CC1	-	-	9.3µM	?	-	-
Cc1ccccc1-n1c(C)cc(/C=C(\C#N)C(=O)NCC2CCCO2)c1C (stereo not drawn)	-	?	8.3µM	-	-	-
SMILES	Sm TGR block	AmpC detergent	Pf growth 96h	Pf growth 48h	SARS PLP yeast	AmpC no deterg
Cc1ccccc1C(=O)Nc1ccnn1C1CCN(Cc2ccc(CO)o2)CC1	-	-	-	-	-	-
COc1ccc(CCN2C(=O)CC(NC34CC5CC(CC(C5)C3)C4)C2=O)cc1OC (stereo not drawn)	39.8µM	-	-	?	-	-
CCOC(=O)C1CCCN(C(=O)CN2CCN(Cc3ccc(Cl)cc3)C2=O)C1 (stereo not drawn)	-	-	1.7µM	-	-	-
CCOc1ccc(C2Nc3cccc4cccc(c34)N2)cc1OC	25.1µM	-	-	-	-	-
NC(=O)C1(N2CCCCC2)CCN(CC(=O)Nc2cc(Cl)ccc2Cl)CC1	-	?	-	11.7µM	-	-
O=C(Cn1nc(-c2ccco2)ccc1=O)Nc1ccc(Cl)c(Cl)c1	7.08µM	-	-	-	-	-
CCCCOc1cccc(C(=O)N(Cc2ccc(Cl)cc2)C2CCS(=O)(=O)C2)c1 (stereo not drawn)	-	-	.	.	.	.
CCOC(=O)c1sc(=S)n(-c2ccccc2)c1C	-	-	-	-	-	-
CCOC(=O)C1(C)C=C(Nc2ccc(C(=O)O)cc2)C(=O)N1c1ccc(C(=O)O)cc1 (stereo not drawn)	-	-	.	.	.	.
N#CC1=C(N)Oc2cc(O)ccc2C1c1ccncc1 (stereo not drawn)	-	-	9.28µM	-	-	-
CCC1CN(C)C2Cc3c([nH]c4ccccc34)C(=O)CC1C2C(=O)OC (stereo not drawn)	45µM	-	-	-	-	-
Cc1cccc2cc(CN(Cc3ccco3)C(=O)c3cccs3)c(=O)[nH]c12	-	-	9.28µM	10.4µM	-	-
COc1ccc(-c2cc(C(F)(F)F)c(C#N)c(=O)[nH]2)cc1	-	-	-	-	-	-
CC(=O)c1c(C(C)=O)c(C)n(-c2nc(-c3ccc(C)c(C)c3)c(C)s2)c1C	-	-	-	11.7µM	-	-
COCCOC(=O)C1=C(C)NC(=O)NC1c1cccc2ccccc12 (stereo not drawn)	-	-	-	-	-	-
Nc1nnc(CCS(=O)(=O)c2ccc(Br)cc2)s1	-	-	-	-	-	-
OCCNc1nc(N2CCCCC2)nc2ccccc12	-	-	-	?	-	-
COc1cccc(CNC(=O)CCC2CCCN(C(=O)c3cccc4c(C)c(C)[nH]c34)C2)c1 (stereo not drawn)	?	-	-[1.15 µM]	12µM	-	-
Cc1ccc(Cl)cc1N1CCN(C(=O)c2ccc(C)c(-n3c(C)nc4cccnc43)c2)CC1	-	-	.	.	.	.
O=C(O)c1cc(C(F)(F)F)nc2ccccc12	-	-	-	-	-	-
CCOC(=O)c1c(C)oc2c1C(=O)c1ccccc1C2=O	-	-	-	0.74µM	-	-
O=S(=O)(c1ccc(N2CCN(Cc3ccc4c(c3)OCO4)CC2)nc1)N1CCOCC1	-	-	?	-	-	-
Cc1ccc(C2(c3ccccc3)NC(=O)N(CC(=O)NCc3ccco3)C2=O)cc1C (stereo not drawn)	-	-	5.9µM	?	-	-
O=C(NC(=S)Nc1ccc(F)c(Cl)c1)C1CC1	15.8µM	-	-	-	-	-
O=c1cc(CNCCCO)c2ccccc2[nH]1	-	-	3.7µM	-	-	-
CC1CCC(NC(=O)c2ccc3c(c2)N(Cc2ccccc2F)C(=O)c2ccccc2S3)CC1 (stereo not drawn)	-	-	.	.	.	.
COc1ccc(-n2c(=O)c3sc4ccccc4c3n(CC(=O)N3CCCC3)c2=O)cc1	-	-	.	.	.	.
Cc1cc(C)[n+](C)n1CC(O)Cn1c2ccccc2c2ccccc21 (stereo not drawn)	-	-	-	0.59µM	-	-
